Inconclusive results are not listed. The source made the active and inactive calls. Unless noted, calls follow the shape of the dose curve; as a rule, active = well fitted curve in the direction sought with a large enough effect; inconclusive = small, poorly fitted or top-dose-only effect, or another doubt; inactive = no such curve, though single readings can be large; an effect the other way counts as inactive or inconclusive.
Key:
[1] = target: Beta-2 adrenergic receptor (Homo sapiens) (UniProt P07550); test: qHTS validation assay of beta-arrestin-biased ligands of beta2-adrenergic receptor (AID 485366); also: 0% is about no effect
Outline: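 Screening used a titration range of up to 46 microM in a beta-arrestin recruitment Tango luciferase assay. Cells in 1% FBS medium were treated 18 hr at 37 degrees C, and luminescence was normalized to %Activity.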

[2] = target: ATP-dependent 6-phosphofructokinase (Trypanosoma brucei brucei) (UniProt O15648); test: qHTS Validation Assay to Find Inhibitors of T. brucei phosphofructokinase (AID 485368)
Outline: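 PFK-generated ADP was measured after 45 min at room temperature using ADP-Glo. The reaction contained 0.5 mM F6P and 0.1 mM ATP.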

[3] = Quantitative high throughput screen for delayed death inhibitors of the malarial parasite plastid, 96 hour incubation (AID 488745); also: nearly all actives have a fitted effect of over 70% in size; also: potency is read from the fitted curve at half-maximal effect
Outline: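 Luciferase-expressing P. falciparum, infected RBCs 2% Hct/0.1% parasitemia (final); 96 h cpd exposure, 37 C, 5% CO2; RPMI 1640 + 0.5% Albumax, bicarbonate, gentamycin. Readout: luminescence loss = growth inhibition.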

[4] = Quantitative high throughput screen for delayed death inhibitors of the malarial parasite plastid, 48 hour incubation (AID 488752); also: nearly all actives have a fitted effect of over 65% in size; also: potency is read from the fitted curve at half-maximal effect
Outline: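 Luciferase-expressing P. falciparum in RBCs, 2% Hct, 0.1% parasitemia final; RPMI 1640 + 0.5% Albumax; 48 h, 37 C, 5% CO2; luminescence readout, signal drop = growth inhibition.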

[5] = target: Thioredoxin reductase 1, cytoplasmic (Rattus norvegicus) (UniProt O89049); test: qHTS Assay for Substrates of Mammalian Selenoprotein Thioredoxin Reductase 1 (TrxR1) (AID 488772);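 also: series mostly up to about 57 µM; 0% is about no effect; a drop in NADPH fluorescence below the no-compound background marks a TrxR1 substrate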
Outline: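 In this dual-purpose format, potential substrates are identified from the first fluorescence read after selenite addition, not from the 8-minute delta. Rat enzyme is preincubated with NADPH and then with compound at ~22 deg C.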

[6] = target: Thioredoxin reductase 1, cytoplasmic (Rattus norvegicus) (UniProt O89049); test: qHTS Assay for Inhibitors of Mammalian Selenoprotein Thioredoxin Reductase 1 (TrxR1) (AID 488773); conditions: Potency: inhibition;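 also: drop in NADPH fluorescence over an 8 min run after selenite addition; series mostly up to about 57 µM; % is scaled to controls: 0 for no effect and ±100 for the full control effect; nearly all actives have a fitted effect of over 40% in size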
Outline: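 Inhibition is scored from the loss of NADPH fluorescence between first and last reads of an 8-min kinetic run. Selenite (400 uM) was the substrate, added after 15 min compound preincubation at room temperature.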

[7] = target: Flap endonuclease 1 (Homo sapiens) (UniProt P39748); test: qHTS Validation Assay for the Inhibitors of Human Flap endonuclease 1 (FEN1) (AID 488816); also: % is scaled to controls: 0 for no effect and ±100 for the full control effect
Outline: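 Steps: add FEN1 (10 nM reagent) or buffer only; pin compounds; hold 15 min at room temperature; start with substrate, 50 nM final; read at 0 and 15 min; correct, normalize and fit a four-parameter Hill curve.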

[8] = target: M-phase phosphoprotein 8 (Homo sapiens) (UniProt Q99549); test: qHTS Validation Assay for Inhibitors for MPP8 Chromodomain Interactions with Methylated Histone Tails (AID 488949);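 also: AlphaScreen signal from MPP8 chromodomain bound to biotinylated H3K9me3 peptide; top concentration of the series differs between compounds; % is scaled to controls: 0 for no effect and ±100 for the full control effect; nearly all actives have a fitted effect of over 55% in size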
Outline: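 AlphaScreen proximity signal from streptavidin donor and Ni-chelate acceptor beads (10 ug/mL each) reported binding of MPP8 to trimethyl-K9 H3(1-18) peptide, both at 50 nM. The complex formed 30 min before a 30 min compound exposure at room temperature, in PBS pH 7.4.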

[9] = target: Chromobox protein homolog 1 (Homo sapiens) (UniProt P83916); test: qHTS Validation Assay for Inhibitors of HP1-beta Chromodomain Interactions with Methylated Histone Tails (AID 488953);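 also: loss of AlphaScreen luminescence from HP1-beta binding biotinylated H3K9me3 peptide; series mostly up to about 110 µM; % is scaled to controls: 0 for no effect and ±100 for the full control effect; nearly all actives have a fitted effect of over 50% in size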
Outline: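 AlphaScreen proximity readout: streptavidin donor and Ni-chelate acceptor beads, 10 ug/mL final, 30 min dark, RT. Complex of 50 nM HP1-beta and 50 nM b-H3(1-18)K9me3 formed 30 min, then compound-treated 30 min; PBS pH 7.4/0.01% Tween-20.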

[10] = target: Methanococcus maripaludis chaperonin (MmCpn) (UniProt Q6LX38); test: High-Throughput Screening for Modulators of Cytosolic Chaperonin Activity: MmCpn Primary Screen (AID 488978);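 also: 50 nM MmCpn enzyme hydrolysing 30 µM ATP at 37 °C; 0% is about no effect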
Outline: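 ATPase activity of 50 nM MmCpn was assayed with 30 uM ATP, 10 minutes at 37C, after a 5 min compound preincubation at room temperature. ADP production was read as HTRF emission at 590 and 665 nm.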

[11] = target: Transient receptor potential cation channel subfamily V member 1 (Homo sapiens) (UniProt Q8NER1); test: HTS Assay for Compounds that Act as Enhancers of the Vanilloid Receptor 1 (AID 488979); also: 0% is about no effect
Outline: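 TRPV1-expressing cells loaded with Fluo-8 calcium dye; compounds added and calcium influx read kinetically for 3 min (agonist phase), then capsaicin at EC20 added and read 2 min more for enhancement. Fluorescence ex 480/em 520 nm.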

[12] = target: D(1A) dopamine receptor (Homo sapiens) (UniProt P21728); test: HTS Assay for Allosteric Agonists of the Human D1 Dopamine Receptor: Primary Screen for Agonists (AID 488981); also: 0% is about no effect
Outline: (§1)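 Tetracycline-induced HEK293 T-REx cells force-coupled to calcium signalling were incubated overnight at 30 C and dye-loaded at room temperature. Calcium flux over 180 s after compound addition flagged agonists; a further 180 s read after EC20 dopamine flagged potentiators.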

[13] = target: D(1A) dopamine receptor (Homo sapiens) (UniProt P21728); test: HTS Assay for Allosteric Agonists of the Human D1 Dopamine Receptor: Primary Screen for Potentiators (AID 488982); also: 0% is about no effect
Outline: as §1

[14] = target: D(1A) dopamine receptor (Homo sapiens) (UniProt P21728); test: HTS Assay for Allosteric Agonists of the Human D1 Dopamine Receptor: Primary Screen for Antagonists (AID 488983);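 also: calcium flux response to an EC80 dopamine challenge measured with no-wash dye; nearly all actives have a fitted effect of over 65% in size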; also: potency is read from the fitted curve at half-maximal effect
Outline: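 Calcium flux readout, no-wash dye, inducible HEK293 T-REx D1 line (force-coupled). Compound added after 10 s baseline, 180 s kinetic read; then dopamine at EC80, further 180 s read.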

[15] = Validation screen for small molecules that induce genotoxicity in human embryonic kidney (HEK293T) cells expressing luciferase-tagged ELG1 (AID 493106); also: 0% is about no effect
Outline: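 qHTS format; 2,000 HEK293T ELG1-luc cells/well; 23 nL compound via pin tool; 16 hr, 37 °C/5% CO2; ONE-Glo, 30 min RT; luminescence read.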

[16] = target: Thyrotropin-releasing hormone receptor (Homo sapiens) (UniProt P34981); test: qHTS for Small Molecule Agonists and Allosteric Enhancers of Human TRH Receptor: Validation Screen for Agonists (AID 493127;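 active = calcium activation more than 3 SD above the typical response in the agonist read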;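 also: intracellular calcium rise by fluo-8 fluorescence before TRH EC20 addition; 0% is about no effect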); conditions: TRH receptor agonist cell assay; at 2 µM; active compounds read high
Outline: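 Read-out: intracellular calcium release measured kinetically by FDSS (fluo-8, ex 480/em 530 nm), 1 reading/s after a 10-cycle baseline. TRHR cells, 2000/well, cultured 18 h at 33.5C, dye-loaded at room temp. Compound-evoked positive calcium signal flags agonists.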

[17] = target: Thyrotropin receptor (Homo sapiens) (UniProt P16473); test: qHTS Assay for Antagonists of the Thyroid Stimulating Hormone Receptor (AID 488980); also: series mostly up to about 58 µM; 0% is about no effect
Outline: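 Inhibition of cAMP raised by EC80 TSH (4 nM final) was read by HTRF, with lysate cAMP competing against cAMP-d2 for cryptate antibody after 30 min at room temperature. The cells were transfected HEK293 held in phosphodiesterase inhibitor RO 20-1724 at 70 uM.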

[18] = target: ATPase family AAA domain-containing protein 5 (Homo sapiens) (UniProt Q96QE3); test: Validation screen for small molecules that inhibit ELG1-dependent DNA repair in human embryonic kidney (HEK293T) cells expressing luciferase-tagged ELG1 (AID 493107);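 also: cells co-treated with the DNA-damaging agent 5-fluorouridine alongside compound; series mostly up to about 46 µM; % is scaled to controls: 0 for no effect and ±100 for the full control effect; inhibitors lower the ELG1-luciferase luminescence signal; nearly all actives have a fitted effect of over 70% in size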
Outline: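 ELG1-luciferase HEK293T reporter; 5-fluorouridine + compound/DMSO, 16 hr, 37 °C, 5% CO2; ONE-Glo 30 min RT; luminescence read, qHTS format.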

Thioredoxin reductase 1, cytoplasmic (Rattus norvegicus), sequence (O89049 whole entry, looked up): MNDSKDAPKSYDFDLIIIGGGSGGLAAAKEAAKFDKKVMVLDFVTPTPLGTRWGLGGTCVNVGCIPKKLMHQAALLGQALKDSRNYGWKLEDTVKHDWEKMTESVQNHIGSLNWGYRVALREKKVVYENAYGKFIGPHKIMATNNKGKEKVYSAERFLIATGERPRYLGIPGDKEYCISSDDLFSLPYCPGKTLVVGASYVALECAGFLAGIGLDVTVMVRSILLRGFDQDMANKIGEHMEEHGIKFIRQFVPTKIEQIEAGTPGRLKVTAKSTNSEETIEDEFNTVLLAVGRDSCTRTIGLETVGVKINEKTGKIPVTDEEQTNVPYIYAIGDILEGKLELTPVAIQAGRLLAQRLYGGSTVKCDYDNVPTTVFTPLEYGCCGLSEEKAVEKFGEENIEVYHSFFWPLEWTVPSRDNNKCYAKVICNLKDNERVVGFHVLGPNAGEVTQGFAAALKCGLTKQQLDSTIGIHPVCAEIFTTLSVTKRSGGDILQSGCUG
Flap endonuclease 1 (Homo sapiens), sequence (P39748 whole entry, looked up): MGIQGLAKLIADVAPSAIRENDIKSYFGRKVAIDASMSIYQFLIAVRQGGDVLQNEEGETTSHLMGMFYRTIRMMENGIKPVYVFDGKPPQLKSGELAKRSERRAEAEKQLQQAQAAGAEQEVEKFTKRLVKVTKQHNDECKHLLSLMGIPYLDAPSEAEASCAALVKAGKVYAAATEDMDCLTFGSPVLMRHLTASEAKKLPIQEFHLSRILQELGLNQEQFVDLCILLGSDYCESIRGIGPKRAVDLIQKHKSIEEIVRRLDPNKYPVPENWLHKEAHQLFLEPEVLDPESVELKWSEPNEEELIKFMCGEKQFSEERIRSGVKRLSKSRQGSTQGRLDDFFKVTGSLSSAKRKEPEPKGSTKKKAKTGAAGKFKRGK
ATPase family AAA domain-containing protein 5 (Homo sapiens), sequence (Q96QE3 whole entry, looked up, the tested form may be a part): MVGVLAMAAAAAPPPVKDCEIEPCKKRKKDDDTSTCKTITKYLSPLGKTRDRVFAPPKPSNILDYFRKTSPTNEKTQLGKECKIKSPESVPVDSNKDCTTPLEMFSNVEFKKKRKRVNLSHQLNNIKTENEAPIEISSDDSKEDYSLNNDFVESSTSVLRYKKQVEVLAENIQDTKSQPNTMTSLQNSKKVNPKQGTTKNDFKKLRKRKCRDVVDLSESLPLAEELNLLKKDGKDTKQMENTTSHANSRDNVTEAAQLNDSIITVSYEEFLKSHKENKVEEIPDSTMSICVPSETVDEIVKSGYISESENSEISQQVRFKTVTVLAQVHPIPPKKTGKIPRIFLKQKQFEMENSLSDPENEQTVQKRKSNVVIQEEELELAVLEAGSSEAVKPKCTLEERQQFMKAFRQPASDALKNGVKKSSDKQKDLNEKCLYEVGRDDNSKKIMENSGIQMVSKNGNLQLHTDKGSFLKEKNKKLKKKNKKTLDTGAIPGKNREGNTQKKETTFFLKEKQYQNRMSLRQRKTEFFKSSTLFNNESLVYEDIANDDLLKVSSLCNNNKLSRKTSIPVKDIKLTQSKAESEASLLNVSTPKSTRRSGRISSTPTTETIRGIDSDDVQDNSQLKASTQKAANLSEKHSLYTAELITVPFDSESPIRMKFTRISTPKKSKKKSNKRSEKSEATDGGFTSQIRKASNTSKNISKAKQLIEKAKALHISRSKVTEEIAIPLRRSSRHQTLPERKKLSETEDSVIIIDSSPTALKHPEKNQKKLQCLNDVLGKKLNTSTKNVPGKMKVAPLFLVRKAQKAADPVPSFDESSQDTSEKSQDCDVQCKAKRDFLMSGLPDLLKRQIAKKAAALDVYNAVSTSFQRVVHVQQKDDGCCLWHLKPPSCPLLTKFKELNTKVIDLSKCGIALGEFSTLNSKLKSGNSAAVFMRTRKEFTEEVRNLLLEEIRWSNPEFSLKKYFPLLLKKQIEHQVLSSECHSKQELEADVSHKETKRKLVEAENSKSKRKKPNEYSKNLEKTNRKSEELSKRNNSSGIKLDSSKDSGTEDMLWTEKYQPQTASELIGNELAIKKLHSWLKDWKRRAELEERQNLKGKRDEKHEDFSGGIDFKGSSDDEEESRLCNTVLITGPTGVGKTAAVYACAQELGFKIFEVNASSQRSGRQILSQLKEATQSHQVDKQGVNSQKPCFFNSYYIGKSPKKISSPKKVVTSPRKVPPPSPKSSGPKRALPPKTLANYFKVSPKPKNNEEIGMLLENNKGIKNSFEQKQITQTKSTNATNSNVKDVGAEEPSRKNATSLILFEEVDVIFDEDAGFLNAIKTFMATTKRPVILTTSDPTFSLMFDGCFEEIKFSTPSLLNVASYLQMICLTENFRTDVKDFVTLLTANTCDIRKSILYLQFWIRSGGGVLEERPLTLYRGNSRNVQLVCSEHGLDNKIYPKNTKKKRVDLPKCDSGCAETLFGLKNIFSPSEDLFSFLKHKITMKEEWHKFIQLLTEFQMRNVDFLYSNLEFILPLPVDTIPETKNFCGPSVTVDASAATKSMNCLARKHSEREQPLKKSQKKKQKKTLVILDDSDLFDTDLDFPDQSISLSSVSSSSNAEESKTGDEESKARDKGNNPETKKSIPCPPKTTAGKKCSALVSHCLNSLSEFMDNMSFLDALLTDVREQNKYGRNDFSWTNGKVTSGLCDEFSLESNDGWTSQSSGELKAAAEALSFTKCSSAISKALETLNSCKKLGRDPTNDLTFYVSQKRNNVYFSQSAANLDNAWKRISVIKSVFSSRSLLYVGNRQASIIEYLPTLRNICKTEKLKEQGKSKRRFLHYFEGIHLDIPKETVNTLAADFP
Transient receptor potential cation channel subfamily V member 1 (Homo sapiens), sequence (Q8NER1 whole entry, looked up): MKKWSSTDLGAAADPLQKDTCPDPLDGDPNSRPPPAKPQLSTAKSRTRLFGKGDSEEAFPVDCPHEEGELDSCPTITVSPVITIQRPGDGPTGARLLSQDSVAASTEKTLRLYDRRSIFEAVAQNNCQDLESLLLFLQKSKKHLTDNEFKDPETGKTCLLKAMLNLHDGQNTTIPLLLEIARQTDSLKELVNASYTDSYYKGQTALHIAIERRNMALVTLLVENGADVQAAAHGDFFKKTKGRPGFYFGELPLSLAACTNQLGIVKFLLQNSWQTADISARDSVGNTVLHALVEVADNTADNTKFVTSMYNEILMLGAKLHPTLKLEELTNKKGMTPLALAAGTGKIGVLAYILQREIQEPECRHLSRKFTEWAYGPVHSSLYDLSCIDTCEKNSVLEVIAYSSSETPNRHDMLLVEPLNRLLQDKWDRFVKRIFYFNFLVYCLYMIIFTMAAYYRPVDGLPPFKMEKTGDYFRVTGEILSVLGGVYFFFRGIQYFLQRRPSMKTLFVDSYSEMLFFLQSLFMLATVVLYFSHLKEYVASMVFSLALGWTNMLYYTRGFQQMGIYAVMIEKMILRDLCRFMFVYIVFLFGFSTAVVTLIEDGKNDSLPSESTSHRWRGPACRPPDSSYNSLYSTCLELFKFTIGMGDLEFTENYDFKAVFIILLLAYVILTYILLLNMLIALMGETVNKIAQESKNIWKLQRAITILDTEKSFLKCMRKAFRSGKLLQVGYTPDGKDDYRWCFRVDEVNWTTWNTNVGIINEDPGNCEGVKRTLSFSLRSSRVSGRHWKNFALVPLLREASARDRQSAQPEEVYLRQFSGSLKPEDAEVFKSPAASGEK
M-phase phosphoprotein 8 (Homo sapiens), sequence (Q99549 whole entry, looked up): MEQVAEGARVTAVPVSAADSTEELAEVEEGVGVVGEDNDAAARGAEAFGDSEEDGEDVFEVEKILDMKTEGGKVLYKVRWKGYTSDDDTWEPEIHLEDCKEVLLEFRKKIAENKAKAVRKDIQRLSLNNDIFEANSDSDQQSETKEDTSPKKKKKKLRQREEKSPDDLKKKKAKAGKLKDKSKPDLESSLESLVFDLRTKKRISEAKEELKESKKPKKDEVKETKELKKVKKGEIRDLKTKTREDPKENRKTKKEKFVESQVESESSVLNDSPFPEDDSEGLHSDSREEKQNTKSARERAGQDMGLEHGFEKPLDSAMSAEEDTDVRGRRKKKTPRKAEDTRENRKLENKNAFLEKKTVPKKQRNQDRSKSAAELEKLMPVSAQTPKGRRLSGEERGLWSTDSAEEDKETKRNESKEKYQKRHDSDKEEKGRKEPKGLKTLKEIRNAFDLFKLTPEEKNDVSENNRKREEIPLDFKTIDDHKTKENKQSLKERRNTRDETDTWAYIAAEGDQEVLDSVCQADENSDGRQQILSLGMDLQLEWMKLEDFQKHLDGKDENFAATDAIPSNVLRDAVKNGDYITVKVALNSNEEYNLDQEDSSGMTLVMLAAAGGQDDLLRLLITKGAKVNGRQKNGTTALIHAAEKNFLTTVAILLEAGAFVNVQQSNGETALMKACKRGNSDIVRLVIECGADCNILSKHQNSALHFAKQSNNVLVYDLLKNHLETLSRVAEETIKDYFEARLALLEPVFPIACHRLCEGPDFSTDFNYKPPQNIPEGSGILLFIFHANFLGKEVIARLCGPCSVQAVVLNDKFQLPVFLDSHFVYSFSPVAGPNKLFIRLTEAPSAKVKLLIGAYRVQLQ
ATP-dependent 6-phosphofructokinase (Trypanosoma brucei brucei), sequence (O15648 whole entry, looked up): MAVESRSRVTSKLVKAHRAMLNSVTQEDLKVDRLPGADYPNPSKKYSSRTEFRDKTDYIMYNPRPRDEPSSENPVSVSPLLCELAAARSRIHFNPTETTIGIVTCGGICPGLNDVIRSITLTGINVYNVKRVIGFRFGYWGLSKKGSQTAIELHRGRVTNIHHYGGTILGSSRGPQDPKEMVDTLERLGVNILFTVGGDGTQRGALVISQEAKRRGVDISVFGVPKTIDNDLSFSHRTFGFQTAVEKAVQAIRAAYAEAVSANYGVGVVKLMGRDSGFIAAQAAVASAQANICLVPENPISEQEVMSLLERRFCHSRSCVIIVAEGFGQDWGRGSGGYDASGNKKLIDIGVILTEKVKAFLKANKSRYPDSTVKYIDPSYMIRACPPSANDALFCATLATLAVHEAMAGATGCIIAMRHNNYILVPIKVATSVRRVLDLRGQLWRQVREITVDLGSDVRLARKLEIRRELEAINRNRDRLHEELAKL

CC(=O)/C(C)=N/O
inactive: outcome [1] | Potency [2] | Potency [3] | Potency [4] | outcome [5] | Potency [6] | Potency [7] | Potency [8] | Potency [9] | outcome [10] | outcome [11] | Potency [12] | Potency [13] | Potency [14] | Potency [15] | activation [16] 0.0625%

CC1C(=O)N(C)C(=O)c2nc[nH]c21 (centres undefined)
inactive: outcome [1] | Potency [2] | Potency [3] | Potency [4] | outcome [5] | Potency [6] | Potency [7] | Potency [8] | Potency [9] | outcome [10] | outcome [11] | outcome [17] | Potency [12] | Potency [13] | Potency [14] | Potency [15] | Potency [18] | activation [16] 1.25%

Cn1c(=O)[nH]c2ncn(C)c2c1=O
inactive: outcome [1] | Potency [2] | Potency [3] | Potency [4] | outcome [5] | Potency [6] | Potency [7] | Potency [8] | Potency [9] | outcome [10] | outcome [11] | outcome [17] | Potency [13] | Potency [18] | activation [16] 0.188%

N=C(N)c1ccc(N)cc1
inactive: outcome [1] | Potency [2] | Potency [3] | Potency [4] | outcome [5] | Potency [6] | Potency [7] | Potency [8] | Potency [9] | outcome [10] | outcome [11] | outcome [17] | Potency [12] | Potency [13] | Potency [14] | Potency [15] | Potency [18]

CN[C@H](CC(=O)O)C(=O)O
inactive: outcome [1] | Potency [2] | Potency [3] | Potency [4] | outcome [5] | Potency [6] | Potency [7] | Potency [8] | Potency [9] | outcome [10] | outcome [11] | outcome [17] | Potency [12] | Potency [13] | Potency [14] | Potency [15] | activation [16] 1%

CN(C)CCC(c1ccc(Br)cc1)c1ccccn1 (centres undefined)
inactive: outcome [1] | Potency [2] | Potency [3] | Potency [4] | outcome [5] | Potency [6] | Potency [7] | Potency [8] | Potency [9] | outcome [10] | outcome [11] | Potency [12] | Potency [13] | Potency [14] | Potency [15] | Potency [18]

COc1ccccc1N1CCN(CCCCNC(=O)c2ccc3ccccc3c2)CC1
active: Potency [3] 2.94 µM | Potency [4] 4.65 µM | Potency [14] 8.91 µM
inactive: outcome [1] | Potency [2] | outcome [5] | Potency [6] | Potency [7] | outcome [10] | outcome [11] | outcome [17] | Potency [13] | Potency [15] | Potency [18]

N[C@@H](Cc1ccc(O)c(I)c1)C(=O)O
inactive: outcome [1] | Potency [2] | Potency [3] | Potency [4] | outcome [5] | Potency [6] | Potency [7] | Potency [9] | outcome [10] | outcome [11] | outcome [17] | Potency [12] | Potency [13] | Potency [14] | Potency [15] | Potency [18] | activation [16] 1.19%

CCCCCCN(CCCCCC)C(=O)Cc1c(-c2ccc(F)cc2)[nH]c2ccccc12
active: Potency [3] 3.7 µM | Potency [4] 5.22 µM
inactive: outcome [1] | Potency [2] | outcome [5] | Potency [6] | Potency [7] | Potency [8] | Potency [9] | outcome [10] | outcome [11] | outcome [17] | Potency [13] | Potency [14] | Potency [15] | Potency [18] | activation [16] -4%

C=CC1(C)CC(=O)C2(O)C(C)(O1)C(OC(C)=O)C(O)C1C(C)(C)CCC(O)C12C (centres undefined)
inactive: outcome [1] | Potency [2] | Potency [3] | Potency [4] | outcome [5] | Potency [6] | Potency [7] | Potency [8] | Potency [9] | outcome [10] | outcome [11] | outcome [17] | Potency [12] | Potency [13] | Potency [14] | Potency [18]

O=c1onc2n1-c1cc(Br)ccc1OC2
inactive: outcome [1] | Potency [2] | Potency [3] | Potency [4] | outcome [5] | Potency [6] | Potency [7] | Potency [8] | outcome [10] | outcome [11] | outcome [17] | Potency [12] | Potency [13] | Potency [15] | Potency [18] | activation [16] 1.75%

COC(=O)C(C)(N)Cc1ccc(O)cc1 (centres undefined)
inactive: outcome [1] | Potency [2] | Potency [3] | Potency [4] | outcome [5] | Potency [6] | Potency [7] | outcome [11] | outcome [17] | Potency [12] | Potency [13] | Potency [15] | Potency [18]

N=C(N)SCCc1cnc[nH]1
inactive: outcome [1] | Potency [2] | Potency [3] | Potency [4] | outcome [5] | Potency [6] | Potency [7] | Potency [8] | outcome [11] | outcome [17] | Potency [12] | Potency [13] | Potency [14] | activation [16] -0.375%

O=[N+]([O-])c1cccc2cn[nH]c12
inactive: outcome [1] | Potency [2] | Potency [3] | Potency [4] | outcome [5] | Potency [6] | Potency [7] | Potency [8] | Potency [9] | outcome [11] | outcome [17] | Potency [12] | Potency [13] | Potency [14] | Potency [15] | Potency [18] | activation [16] 0.5%

CCCN(CCc1ccccc1)C1CCc2c(O)cccc2C1 (centres undefined)
inactive: outcome [1] | Potency [2] | outcome [5] | Potency [6] | Potency [7] | Potency [8] | Potency [9] | outcome [10] | outcome [17] | Potency [12] | Potency [13] | Potency [15] | Potency [18] | activation [16] 1.25%
active: Potency [3] 3.29 µM | Potency [4] 3.29 µM

Source: PubChem BioAssay (NCATS)
